Experimental findings from PubChem BioAssay (NCI) are described below.

This is part of a sample that, as a whole, favours compounds with a hit. Of some 83,000 tested, about 20% had one in any assay.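 A percent growth of 40 corresponds to 60% growth inhibition; 0 means no net growth; -100 means all cells died. Active threshold: below 10.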 Unmarked numbers belong to inactive results. Activity calls are given as the source filed them.

Test in all cases: NCI-60 one-dose screen, 48 h (100 = growth as untreated, 0 = no growth, -100 = all killed)
Conditions in all cases: 10 µM unless noted

Test [1] concerns NCI-H23 lung.
Test [2] relates to NCI-H226 lung.
In test [3] the test system is NCI-H322M lung.
The test system of test [4] is HOP-62 NSCLC.
Test [5] has as its system NCI-H460 lung.
In test [6] the test system is NCI-H522 lung.
The test system of test [7] is A549/ATCC NSCLC.
In test [8] the test system is 786-0 renal.
The subject of test [9] is DU-145 prostate.
In test [10] the test system is COLO 205 colon.

Consider `O=C1Nc2ccc(F)cc2/C1=C/c1nc(-c2ccc(F)cc2)n2ccccc12`, for which the growth in test [1] is 104%; in test [2], 110%; in [3], 124%; in test [4], 96.4%; in test [5] it was 99.2%; in test [6], 108%. In addition, the results for the growth in test [7], in test [8] and in test [9] were 104%, 114% and 74.1%, respectively.
With `COc1cc2c(cc1OCCCOc1ccc(-c3cc4ccccc4c4ccccc34)cc1)N=C[C@@H]1CCCN1C2=O`, the growth in test [1] is -39.3% (active); in test [2] it was -78.7% (active); in test [3], -69.4% (active); in test [4] it was -45% (active); in test [5] it was -45.2% (active); in [6] it was -43.9% (active). The growth in [7] is -17.4% (active); in test [8], -79.9% (active); in test [9], -35.6% (active).
Consider `COc1cc2c(c(OC)c1OC)-c1ccc(NN(C(=O)c3ccccc3)C(=O)c3ccccc3)c(=O)cc1[C@@H](NC(C)=O)CC2` (tested in a mixture with another compound), for which the growth in test [1] was 26.9%; in test [2], 73.3%; in [3], 17.8%; in [4] it was 46%; in test [5] it was 17.9%; in test [6], -8.35% (active). Moreover, the growth is 56.6% in test [7], 31.4% in [8] and 3.42% (active) in test [9].
In the case of `CCCCCCCCCCCCNc1ncnc2[nH]ncc12`, the growth is 51.1% in test [1]; 72.9% in test [2]; 99.3% in test [3]; 93.4% in test [4]; 79.2% in [5]; 76.1% in test [6]. For the same compound, the growth in test [7] was 71.1%; in [10] it was 95.4%; in test [9], 85.9%.
As for `COc1ccc(CCN2CCCN3C2=Nc2ccccc2S3(=O)=O)cc1`, the growth was 28.8% in [1]; 61.7% in test [2]; 59.6% in test [3]; 52.5% in [4]; 13.4% in test [5]; 17.3% in [6]. The growth is 31.7% in [7], 1.13% (active) in [10] and 23% in test [9].
Consider `Cc1c(C(N)=O)sc2ncn(CC(=O)Nc3ccc(Cl)cc3)c(=O)c12`, for which the growth in [1] was 110%; in [2] it was 105%; in test [3] it was 114%; in [4], 97%; in [5] it was 110%; in test [6], 141%. For the same compound, the growth in [7] was 106%; in test [8] it was 104%; in test [9], 126%.
As for `COc1cc(OC)c2cc(C(=O)O)c(=O)oc2c1`, the growth is 96.8% in test [1]; 96.8% in test [2]; 79.8% in test [3]; 103% in test [4]; 95.3% in test [5]; 97.3% in [6]. Moreover, the growth in test [7] is 123%; in [8], 83.9%; in test [9] it was 129%.
In the case of `CO[C@H]1/C=C/O[C@@]2(C)Oc3c(C)c(O)c4c(O)c(c(/C=N/N5C(C)CN(Cc6ccccc6)CC5C)c(O)c4c3C2=O)NC(=O)/C(C)=C\C=C\[C@H](C)[C@H](O)[C@@H](C)[C@@H](O)[C@@H](C)[C@H](OC(C)=O)[C@@H]1C` (stereo partly drawn), the growth in test [1] is 14.7%; in test [2] it was 68.1%; in [3] it was 121%; in test [4], 89.1%; in test [5], 54.9%; in test [6], -12.5% (active). For the same compound, the results for the growth in test [8], in test [10] and in test [9] were 68.7%, 80.1% and 81.6%, respectively.
In the case of `Cc1nn(-c2ccccc2)c2nc3c(nc12)C(=O)CCC3`, the growth is 80.4% in test [1]; 107% in [2]; 93.1% in test [3]; 92.9% in test [4]; 104% in test [5]; 74% in [6]. For the same compound, the growth in test [7] is 92.9%; in [8], 88.5%; in test [9] it was 104%.
For `CCN(CC)c1ccc(CN(CC(=O)c2ccc(Cl)c(Cl)c2)Cc2ccccc2)cc1`, the growth is 97.6% in [1]; 90.9% in test [2]; 110% in [3]; 96.9% in test [4]; 101% in test [5]; 106% in [6]. For the same compound, the growth was 107% in [7], 104% in test [10] and 104% in test [9].
`CC(=O)c1ccc2c3c(n(C)c2c1)CCCC3`: the growth is 104% in test [1]; 33% in test [2]; 117% in test [3]; 101% in test [4]; 84.9% in [5]; 95.2% in test [6]. For the same compound, the growth was 106% in test [7], 92.7% in test [8] and 98.3% in test [9].
`O=C(Nc1ccc(Cl)cc1)Nc1ccc(Oc2nncc3ccccc23)cc1`: the growth in test [1] was 0.498% (active); in test [2] it was -54.5% (active); in test [3], 60.9%; in [4], 12.9%; in [5] it was 21.5%; in [6], -46.3% (active). Besides, the figures for the growth in test [7], in test [10] and in test [9] were 40%, 11.9% and 11.2%, respectively.
On to `CCC(CCC(C)C1CCC2C3CC=C4CC(O)CCC4(C)C3CCC12C)C(C)C` (stereo not drawn) (tested in a mixture with another compound), for which the growth was 112% in test [1]; 101% in test [2]; 145% in test [3]; 114% in test [4]; 96.6% in [5]; 116% in test [6]. Further, the growth in test [8] was 96%; in test [10] it was 107%; in test [9], 115%.
Turning to `N#Cc1c2ccccc2c2n1-c1ccccc1OC(c1ccccc1)C2=O` (stereo not drawn), the growth in [1] is 22.6%; in test [2], 21.2%; in test [3], 81.5%; in [4] it was 32.6%; in test [5] it was 31.8%; in [7] it was 10.4%. Moreover, the growth in test [8] was 31.7%; in [10] it was 63.9%; in test [9], 56.7%.
Regarding `O=C(O)C(=O)O`, the growth is 15.2% in [1]; 96.6% in test [2]; 95.2% in [3]; 108% in test [4]; 111% in [5]; 33.1% in [6]. For the same compound, the growth was 96.9% in test [8], 108% in test [10] and 99.6% in test [9].
For the compound `CC(C)COCC(CN(Cc1ccccc1)c1ccccc1)N1CCCC1` (stereo not drawn), the growth in test [1] was 60.7%; in test [2] it was 65.8%; in test [3] it was 78.8%; in test [4], 71.3%; in test [5] it was 43.8%; in test [6], 32.1%. Also, the growth in test [8] was 68.2%; in test [10], 40.1%; in test [9], 70%.
Regarding `Cn1c(=O)c2nc(SCc3ccccc3)n(C)c2n(C)c1=O`, the growth in [1] was 108%; in [2] it was 102%; in test [3], 109%; in test [4], 107%; in test [5] it was 109%; in test [7], 99.2%. Besides, the growth is 109% in [8], 104% in test [10] and 117% in test [9].
